Reference: the supplement of paper PMC10981050
Where a name gives a salt, the structure may show the parent alone.

Tested on: MOLM14
Assay: cell viability relative to vehicle control; higher = less cytotoxic
Conditions: 10 µM; SRSF2 genotype: SRSF2 wt/wt
Outline: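 CRISPR-edited SRSF2 P95 mutant and isogenic wild-type clones of four leukaemia lines were screened against Selleck bioactive, kinase and epigenetic probe libraries, with identity-inconsistent compounds removed. Compounds were acoustically dispensed into 384-well plates at a single 10 µM dose, with 2000 cells in 50 µL medium per well. After 48 h, supernatant was removed and CellTiter-Glo luminescence was read. Viability was expressed as percent of the on-plate DMSO vehicle control, analysed in Genedata Screener.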

| Structure (SMILES) | cell viability |
| --- | --- |
| NC(=O)c1cccc2cn(-c3ccc(C4CCCNC4)cc3)nc12 (stereo unspecified) [MK-4827(Niraparib)] | 8.96% |
| CCOC(=O)C1=C(COCCN)NC(C)=C(C(=O)OC)C1c1ccccc1Cl (stereo unspecified) [Amlodipine besylate (Norvasc)] | 59.5% |
| Cc1ccccc1C(OCCN(C)C)c1ccccc1 (stereo unspecified) [Orphenadrine citrate (Norflex)] | 98.1% |
| Cc1ccc(C(C)C)cc1O [Carvacrol] | 100% |
| CN1CCN(c2ccc(C(=O)Nc3n[nH]c4ccc(Cc5cc(F)cc(F)c5)cc34)c(NC3CCOCC3)c2)CC1 [Entrectinib (RXDX-101)] | 0.28% |
| Nc1nc(N)nc(-c2cc(Cl)ccc2Cl)n1 [Irsogladine] | 103% |
| O=C(Nc1ncc([N+](=O)[O-])s1)c1ccccc1O [Tizoxanide] | 100% |
| CO[C@H]1C[C@@H]2CC[C@@H](C)[C@@](O)(O2)C(=O)C(=O)N2CCCC[C@H]2C(=O)O[C@H]([C@H](C)C[C@@H]2CC[C@H](n3cnnn3)[C@H](OC)C2)CC(=O)[C@H](C)/C=C(\C)[C@@H](O)[C@@H](OC)C(=O)[C@H](C)C[C@H](C)/C=C/C=C/C=C/1C [Zotarolimus (ABT-578)] | 56.5% |
| O=C(c1ccc(OCCCc2c[nH]cn2)cc1)C1CC1 [Ciproxifan Maleate] | 93.9% |
| Cc1ccc2nc(CN(CCN(Cc3nc4ccc(C)cc4[nH]3)Cc3nc4ccc(C)cc4[nH]3)Cc3nc4ccc(C)cc4[nH]3)[nH]c2c1 | 0.53% |
| Nc1c(Br)cc(Br)cc1CN[C@H]1CC[C@H](O)CC1 [Ambroxol] | 102% |
